Among the data in PubChem BioAssay (EPA / NIEHS) are outcome and AC50 values, retold here.

“And” between values parts separate entries of the source, which are not always exact repeats. Equal entries are not always repeated. Results filed as inconclusive are left out. The source holds several records for some structures; these can differ, active in one and inactive in another. The source made the active and inactive calls. The calls were made as follows, unless noted: active = hit-call score of the fitted dose curve at least 0.9, where 1 is the maximum; inactive = score below 0.9.

Assay [1] can be described thus: BSK_BT_PBMCCytotoxicity: PBMC Cytotoxicity Assessment in the BioMAP Diversity Plus: BT Assay (AID 2284225).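 Also: PBMC viability measured by Alamar Blue dye reduction fluorescence.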 The conditions noted are these: primary human B cells with PBMC. The method, boiled down: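 Viability by Alamar Blue reduction (6 h, ex/em 546/580 nm) after 90 h culture of SEB/TSST-1-activated PBMC (20 ng/mL each) given compound 1 h before activation. DMSO served as baseline for curve fitting.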

Read-out in assay [2]: Secreted IgG (sIgG), gene 3500
Description: BSK_BT_sIgG: BioMAP Diversity Plus: BT Assay for Secreted IgG (sIgG) Biomarker Activity (AID 2284226). The following applies: primary human B cells with PBMC. The method, boiled down:
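Cells (B cells with peripheral blood mononuclear cells) are dosed, cultured 24 h, then supernatant IgG is measured by ELISA. DMSO serves as negative control; curves are fitted for signal increase.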

Assay [3] in a line: BSK_BT_Bcell_Proliferation: Viability Assessment in the BioMAP Diversity Plus: BT Assay for B cell Proliferation (AID 2284227). The conditions noted are these: primary human B cells with PBMC. Put shortly:
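Using a human primary B cell–PBMC co-culture, the assay measures total protein by sulforhodamine B absorbance as a gauge of proliferation after 72 h. Analysis followed the positive fitting direction with DMSO as baseline.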

Read-out in assay [4]: Interleukin 6 (IL6), IL6 (gene 3569)
Kind of assay: BSK_BT_xIL6: BioMAP Diversity Plus: BT Assay for Interleukin 6 (IL6) Biomarker Activity (AID 2284228). The following applies: primary human B cells with PBMC. Put shortly:
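B cells and peripheral blood mononuclear cells (human primary co-culture) were dosed with chemical, and after 24 h IL-6 released into the medium was measured by Luminex xMAP. Responses were analysed as gain of signal over DMSO control.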

Read-out in assay [5]: Interleukin 17A (IL17A), IL17A (gene 3605)
Description: BSK_BT_xIL17A: BioMAP Diversity Plus: BT Assay for Interleukin 17A (IL17A) Biomarker Activity (AID 2284229). The conditions noted are these: primary human B cells with PBMC. Put shortly: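 Secreted IL-17A was the measured endpoint, read by Luminex xMAP multiplex in supernatants of a human B cell/PBMC co-culture harvested 24 h after chemical dosing. Signal increase relative to DMSO defined activity.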

Read-out in assay [6]: Tumor necrosis factor (Homo sapiens) (UniProt P01375)
Kind of assay: BSK_BT_xTNFa: BioMAP Diversity Plus: BT Assay for Tumor necrosis factor alpha (TNF-alpha) Biomarker Activity (AID 2284230). The following applies: primary human B cells with PBMC. Put shortly: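 Endpoint derived in the positive direction versus DMSO vehicle. Cells: B cells together with PBMC, exposed 24 h before TNF-alpha in the medium was read on the Luminex xMAP platform.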

Read-out in assay [7]: Vascular cell adhesion molecule 1 (VCAM1), VCAM1 (gene 7412)
Kind of assay: BSK_MyoF_VCAM1: BioMAP Diversity Plus: MyoF Assay for Vascular cell adhesion molecule 1 (VCAM1) Biomarker Activity (AID 2284231). The following applies: primary human lung fibroblasts. The method, boiled down:
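ELISA read-out of VCAM-1 on human lung fibroblasts 24 h after chemical treatment, with positive-direction curve fitting relative to DMSO controls. Parallel cultures were stained with sulforhodamine B for total protein to flag overt cytotoxicity.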

Assay [8] is described as follows: CCTE_Mundy_HCI_hNP1_Pro_ResponderAvgInten: CCTE's Proliferation Assay in human neuroprogenitor cells, Mundy Lab (AID 2284224; active = hit-call score of the fitted dose curve at least 0.9, where 1 is the maximum;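 also: human neural progenitor cells hNP1 derived from WA09 embryonic stem cells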). Put shortly:
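Human neuroprogenitors (hNP1, WA09 lineage) receive test chemical after 40 to 44 hours of attachment. A four-hour BrdU pulse begins twenty hours later, followed by fixation and high content imaging; signal is referenced to DMSO controls.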

Assay [9] is described as follows: TAMU_HCS_1.5hr_SingleDonor1434_Cytotoxicity: Cytotoxicity Assessment using High-content Screening (HCS) Fluorescent Imaging for the Texas A&M University (TAMU) 1.5-hr Human Induced Pluripotent Stem Cell (iPSC)-derived Cardiotoxicity Assay (AID 2284234; active = hit-call score of the fitted dose curve at least 0.9, where 1 is the maximum). The method, boiled down:
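Nuclear counts from Hoechst 33342 imaging define cytotoxicity here, with EC10 (10% cell-count loss relative to DMSO) as point of departure. iPSC cardiomyocytes received 0.2-100 uM test chemical in 0.5% DMSO for 1.5 h at 37 C.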

A short description of assay [10]: UKN2_HCS_IMR90_cell_viability: Viability Assessment in the University of Konstanz (UKN) Leist Lab Neural Crest Cell Migration Assay in human induced IMR90 Pluripotent Stem Cells (UKN2) (AID 2284233).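 Also: viability of neural crest cells differentiated from IMR90 iPSC measured by calcein-AM fluorescence imaging; cells exposed to compound for 24 h after a 24 h migration phase.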 Put shortly: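 cMINC format, iPSC-derived neural crest (IMR90); 24 h migration (EGF/FGF, N2-S), then 24 h toxicant. Calcein-AM/H-33342 stain 30 min; fluorescence intensity by HCS; DMSO-normalised, bidirectional fitting.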

As usually defined, the AC50 is the concentration at which the activity in the assay is half-maximal.

Chain of Tumor necrosis factor (Homo sapiens) (P01375 whole entry, looked up): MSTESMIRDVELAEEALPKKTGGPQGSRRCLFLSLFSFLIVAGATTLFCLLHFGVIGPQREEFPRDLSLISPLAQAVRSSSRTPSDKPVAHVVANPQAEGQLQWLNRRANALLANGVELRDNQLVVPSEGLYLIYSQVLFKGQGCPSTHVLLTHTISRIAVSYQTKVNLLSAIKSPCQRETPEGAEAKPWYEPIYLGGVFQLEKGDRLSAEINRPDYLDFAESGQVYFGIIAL

For `CCO[Si](CCC(F)(F)C(F)(F)C(F)(F)C(F)(F)C(F)(F)C(F)(F)F)(OCC)OCC`, the result in [1], in assay [2], in [3], in assay [4], in [5] and in assay [6] was inactive. In addition, in [7], the outcome was inactive.
In the case of `OC[C@@H](O)[C@@H](O)[C@H](O)[C@@H](O)CO`, the outcome in assay [8] and in assay [9] was inactive.
For `C#C[C@]1(O)CC[C@H]2[C@@H]3CCc4cc(OC)ccc4[C@H]3CC[C@@]21C`, the result in assay [1], in assay [4], in assay [5] and in assay [7] was inactive. The AC50 in [2] was 7.71 µM (active); in assay [3], 29.6 µM (active); in [6], 20 µM (active).
With `FC(F)(F)C(F)(F)C(F)(F)C(F)(F)C(F)(F)C(F)(F)C(F)(F)C(F)(F)CCS`, the compound was called inactive in assay [8], in assay [1], in assay [2], in [3], in assay [4] and in assay [5]. In addition, the result in [6] and in assay [7] was inactive. Moreover, the AC50 in assay [7] was 6.22 µM (active).
In the case of `O=C(O)C(F)(OC(F)(F)C(F)(OC(F)(F)C(F)(F)C(F)(F)F)C(F)(F)F)C(F)(F)F` (stereo not drawn), the result in assay [1], in [2], in assay [3], in [4], in [5] and in assay [6] was inactive. For the same compound, in assay [7], the outcome was inactive.
`O=S(=O)(OCC(F)F)C(F)(F)F`: the outcome in assay [1], in assay [2], in [3], in [4], in [5] and in assay [6] was inactive. Moreover, the outcome in assay [7] was inactive. For the same compound, the AC50 in assay [6] was 1.01 µM (active).
For the compound `CC(CCl)OP(=O)(OC(C)CCl)OC(C)CCl` (stereo not drawn), the result in assay [8], in assay [1], in assay [2], in [3], in assay [4] and in assay [5] was inactive. The result in [6], in [7] and in assay [10] was inactive.
As for `FC(F)(F)C(F)(F)C(F)(F)C(F)(F)C(F)(F)C(F)(F)C(F)(F)I`, the result in assay [1], in [2], in assay [3], in assay [4], in assay [5] and in [6] was inactive. In assay [7], the AC50 is 4.15 µM (active) and 4.24 µM (active).
`C=C(C)C(=O)OCC(F)(F)C(F)(F)C(F)(F)F`: the compound was classed as inactive in [8], in assay [1], in assay [2], in assay [3], in assay [4] and in assay [5]. In addition, the outcome in assay [6] and in assay [7] was inactive. Moreover, in [3], the AC50 is 2.27 µM (active).
For `C=CC(=O)OCC(F)(F)C(F)(F)C(F)(F)C(F)(F)C(F)(F)C(F)(F)C(F)(F)F`, the concentration at half-maximal activity (AC50) in assay [1] was 14 µM (active); in assay [6], 44.7 µM (active). Besides, the result in assay [1], in assay [2], in [3], in [4], in assay [5] and in assay [6] was inactive. In assay [7], the result was inactive.
For `FC(F)(I)C(F)(F)C(F)(F)C(F)(F)I`, the AC50 in assay [1] is 49.7 µM (active) and 47.7 µM (active) and 47.2 µM (active); in assay [2] it was 45.7 µM (active) and 46.4 µM (active) and 56.3 µM (active); in assay [3], 52.2 µM (active) and 54.9 µM (active) and 48.7 µM (active); in assay [4], 46.3 µM (active) and 55.2 µM (active) and 45.9 µM (active); in [5] it was 42.1 µM (active) and 50.4 µM (active) and 39.2 µM (active); in assay [6] it was 48.3 µM (active) and 46.1 µM (active) and 46 µM (active). Also, in [7], the concentration at half-maximal activity (AC50) is 52.7 µM (active) and 45.4 µM (active) and 45.5 µM (active).
`O=C(O)C(F)(F)C(F)(F)F`: the outcome in assay [1], in assay [2], in assay [3], in assay [4], in assay [5] and in [6] was inactive. Besides, in assay [7], the outcome was inactive.
As for `O=S(=O)(O)C(F)(F)C(F)(F)C(F)(F)C(F)(F)C(F)(F)C(F)(F)C(F)(F)F`, the outcome in assay [1], in [2], in [3], in assay [4], in assay [5] and in assay [6] was inactive. In assay [7], the outcome was inactive.
For `N=C(N)C(F)(F)C(F)(F)C(F)(F)C(F)(F)C(F)(F)C(F)(F)C(F)(F)F`, the compound was called inactive in [8], in assay [1], in [2], in [3], in assay [4] and in [5]. The outcome in assay [6] and in assay [7] was inactive. The concentration at half-maximal activity (AC50) in [1] was 44.7 µM (active); in assay [2], 44.4 µM (active); in assay [3], 45.4 µM (active); in assay [4], 46 µM (active); in assay [5] it was 44.2 µM (active); in [6], 45.5 µM (active).
Consider `FC(F)(F)C(F)(F)C(F)(F)C(F)(F)C(F)(F)C(F)(F)CCS`, for which the result in assay [1], in [2], in assay [3], in [4], in [5] and in assay [6] was inactive. Also, the result in [7] was inactive.
Consider `O=C(O)C(F)(F)C(F)(F)C(F)(F)C(F)(F)C(F)(F)C(F)(F)C(F)(F)C(F)(F)Cl`, for which the concentration at half-maximal activity (AC50) in [1] was 20.5 µM (active) and 22.2 µM (active); in [3], 8.64 µM (active) and 37.3 µM (active); in [7], 43.5 µM (active) and 23.5 µM (active). For the same compound, the result in assay [2], in assay [4], in [5] and in assay [6] was inactive.
